Entries with a potency or affinity are not part of this list.
target: Protein disulfide-isomerase A6 (Homo sapiens) (UniProt Q15084); experiment: inhibitors of ERp5-mediated insulin aggregation, dose response, biochemical, turbidity, absorbance 650 nm, cherry-picked samples (AID 720566); conditions: Recombinant ERp5 insulin aggregation; series mostly up to 35 µM; activity change, negative = inhibition: at the top concentration;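 also: negative values mean less insulin aggregation so ERp5 inhibition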
Sequence (Q15084 whole entry, looked up): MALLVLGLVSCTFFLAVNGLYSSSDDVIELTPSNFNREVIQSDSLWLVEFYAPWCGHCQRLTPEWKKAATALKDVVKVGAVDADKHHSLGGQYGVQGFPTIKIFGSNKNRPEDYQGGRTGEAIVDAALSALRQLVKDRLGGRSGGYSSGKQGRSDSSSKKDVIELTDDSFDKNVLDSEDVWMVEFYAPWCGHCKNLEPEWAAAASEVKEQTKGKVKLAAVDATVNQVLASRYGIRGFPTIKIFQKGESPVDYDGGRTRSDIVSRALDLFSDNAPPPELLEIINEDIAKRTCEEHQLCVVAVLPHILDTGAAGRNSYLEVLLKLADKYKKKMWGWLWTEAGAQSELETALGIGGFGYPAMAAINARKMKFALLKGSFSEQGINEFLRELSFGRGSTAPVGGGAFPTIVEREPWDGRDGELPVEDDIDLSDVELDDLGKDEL

Activity change, negative = inhibition, inactive:
CO[C@H]1CN(C)C(=O)c2cc(NC(=O)CC(F)(F)F)ccc2OC[C@H](C)N(C(=O)C2CC2)C[C@@H]1C 2.98% [at 30 µM], C[C@@H]1CN([C@H](C)CO)C(=O)c2cc(NC(=O)Nc3ccc(F)cc3)ccc2O[C@H]1CN(C)Cc1ccc(-c2ccccc2)cc1 0.559%, COC(=O)C[C@@H]1C[C@@H]2c3cc(NC(=O)Cc4ccncc4)ccc3O[C@@H]2[C@H](CO)O1 0.675%, C/C=C/c1ccc2c(c1)O[C@@H](CN(C)S(C)(=O)=O)[C@H](C)CN([C@H](C)CO)S2(=O)=O -1.64%, Cc1noc(C)c1NC(=O)Nc1ccc2c(c1)C(=O)N([C@H](C)CO)C[C@@H](C)[C@@H](CN(C)C(=O)Nc1ccc(F)cc1)O2 0.559%, CCC[C@@H](CN1CCC[C@H]1CN1C(N)=NC[C@H]1CC(C)C)N1C[C@@H]([C@H](C)CC)N(CCCC2CCCC2)C1=N 8.04%, COc1ccc(S(=O)(=O)Nc2ccc3c(c2)C(=O)N([C@H](C)CO)C[C@H](C)[C@H](CN(C)C(=O)Nc2ccccc2)O3)cc1 -9.35%, O=C(C[C@H]1C[C@@H]2c3cc(NC(=O)C4CCC4)ccc3O[C@@H]2[C@H](CO)O1)NCC(F)(F)F 1.45%, C[C@@H]1CN([C@@H](C)CO)C(=O)c2cc(C#CC3(O)CCCC3)cnc2O[C@H]1CN(C)C(=O)Cc1cccnc1 3.35%, C/C=C/c1ccc2c(c1)O[C@H](CN(C)Cc1cncnc1)[C@H](C)CN([C@@H](C)CO)S2(=O)=O 3.18%, CC(C)NC(=O)N(C)C[C@@H]1Oc2ncc(-c3cc4ccccc4o3)cc2C(=O)N([C@H](C)CO)C[C@@H]1C 4.66%, C[C@H]1CN([C@@H](C)CO)C(=O)CCCn2cc(nn2)CO[C@@H]1CN(C)Cc1cccc(C(F)(F)F)c1 1.68%, O=C(CN1C(=O)NC2(CCCC2)C1=O)Nc1cc(C(F)(F)F)ccc1N1CCCCC1 13.5%, CN(CC(=O)Nc1ccc(F)c(F)c1F)C(=O)c1cc(-c2ccncc2)nc2ccccc12 5.55%, C[C@H](CO)N1C[C@H](C)[C@@H](CN(C)S(=O)(=O)c2cn(C)cn2)Oc2ccc(NC(=O)c3ccncc3)cc2CC1=O 1.49%, CN(C)C(=O)C[C@@H]1C[C@@H]2c3cc(NS(C)(=O)=O)ccc3O[C@@H]2[C@H](CO)O1 0.745%, CCCNC(=O)C[C@@H]1C[C@H]2c3cc(NS(C)(=O)=O)ccc3O[C@H]2[C@@H](CO)O1 -8.39%, COc1ccccc1CN(C)c1ccc(S(=O)(=O)N2CCN(C)CC2)cn1 -5.32%, Cc1noc(C)c1NC(=O)N(C)C[C@H]1Oc2ccc(NC(=O)c3ccncc3)cc2C(=O)N([C@H](C)CO)C[C@@H]1C -1.12%, COCCNC(=O)c1ccccc1NS(=O)(=O)c1ccc(C)c([N+](=O)[O-])c1 25%, O=C(C[C@H]1C[C@@H]2c3cc(NC(=O)CC4CC4)ccc3O[C@@H]2[C@@H](CO)O1)NCc1ccc(-c2ccccc2)cc1 -3.76%, CC(C)C(NC(=O)c1ccc(F)cc1)C(=O)N1CCOCC1 (stereo not drawn) 21.2%, COc1cccc(C(=O)OCC(=O)c2[nH]c(C)c(C(C)=O)c2C)c1 -24.1%, O=C(Cc1ccc(NC(=O)C2CCCN(C(=O)C3CC3)C2)cc1)Nc1cccc(C(=O)N2CCCCC2)c1 (stereo not drawn) -9.63%, C[C@@H]1CN([C@@H](C)CO)C(=O)c2cc(NC(=O)Nc3ccc4c(c3)OCO4)ccc2O[C@@H]1CN(C)Cc1ccc(C(=O)O)cc1 -9.55%, COc1cccc(CC(=O)NNC(=O)CN(C)S(=O)(=O)c2ccc(C)cc2)c1 6%, CCC(=O)Nc1ccc2c(c1)C(=O)N(C)[C@H]1CC[C@@H](CC(=O)NCC3CC3)O[C@H]1CO2 1.64%, C[C@@H]1CN([C@@H](C)CO)C(=O)c2cc(Br)cnc2O[C@H]1CN(C)Cc1cccc(F)c1 1.25%, C[C@@H]1CN([C@H](C)CO)C(=O)c2cccc(NS(=O)(=O)c3ccc(Cl)cc3)c2O[C@@H]1CN(C)Cc1ccc(C(F)(F)F)cc1 -7.04%, COc1cccc(S(=O)(=O)N2CC3(CN(C(=O)Nc4cccc(F)c4)[C@H](CO)c4[nH]c5cc(OC)ccc5c43)C2)c1 4.84% [at 30 µM], COCC#Cc1cnc2c(c1)C(=O)N([C@@H](C)CO)C[C@H](C)[C@@H](CN(C)C(=O)NC1CCCC1)O2 -4.34%, CCC(=O)Nc1ccc2c(c1)C(=O)N(C)[C@H]1CC[C@H](CC(=O)NCC3CC3)O[C@H]1CO2 -1.49%, COC(=O)C[C@H]1C[C@@H]2c3cc(NC(=O)Cc4ccncc4)ccc3O[C@@H]2[C@@H](CO)O1 2.05%
